Reference: PubChem BioAssay AID1942 (Johns Hopkins Ion Channel Center, 2009)
In all, about 2,400 compounds went through this assay and about 580 (24%) were called active.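 Rule for the calls: active = activity change at or above the mean plus 3 SD of buffer wells without dofetilide, per plate; inactive = the rest.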 Not all results are given here.

biological target: Potassium voltage-gated channel subfamily KQT member 2 (Rattus norvegicus) (UniProt O88943); assay: KCNQ2 potentiation in CHO cells – cell-based, FluxOR thallium flux, counter-screen for hERG block protector project, confirmation (AID 1942); details: FluxOR thallium flux fluorescence, at 10 µM, hits give high values;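 note: normalized value minus buffer-control mean plus three SD of buffer wells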
Sequence (O88943 whole entry, looked up): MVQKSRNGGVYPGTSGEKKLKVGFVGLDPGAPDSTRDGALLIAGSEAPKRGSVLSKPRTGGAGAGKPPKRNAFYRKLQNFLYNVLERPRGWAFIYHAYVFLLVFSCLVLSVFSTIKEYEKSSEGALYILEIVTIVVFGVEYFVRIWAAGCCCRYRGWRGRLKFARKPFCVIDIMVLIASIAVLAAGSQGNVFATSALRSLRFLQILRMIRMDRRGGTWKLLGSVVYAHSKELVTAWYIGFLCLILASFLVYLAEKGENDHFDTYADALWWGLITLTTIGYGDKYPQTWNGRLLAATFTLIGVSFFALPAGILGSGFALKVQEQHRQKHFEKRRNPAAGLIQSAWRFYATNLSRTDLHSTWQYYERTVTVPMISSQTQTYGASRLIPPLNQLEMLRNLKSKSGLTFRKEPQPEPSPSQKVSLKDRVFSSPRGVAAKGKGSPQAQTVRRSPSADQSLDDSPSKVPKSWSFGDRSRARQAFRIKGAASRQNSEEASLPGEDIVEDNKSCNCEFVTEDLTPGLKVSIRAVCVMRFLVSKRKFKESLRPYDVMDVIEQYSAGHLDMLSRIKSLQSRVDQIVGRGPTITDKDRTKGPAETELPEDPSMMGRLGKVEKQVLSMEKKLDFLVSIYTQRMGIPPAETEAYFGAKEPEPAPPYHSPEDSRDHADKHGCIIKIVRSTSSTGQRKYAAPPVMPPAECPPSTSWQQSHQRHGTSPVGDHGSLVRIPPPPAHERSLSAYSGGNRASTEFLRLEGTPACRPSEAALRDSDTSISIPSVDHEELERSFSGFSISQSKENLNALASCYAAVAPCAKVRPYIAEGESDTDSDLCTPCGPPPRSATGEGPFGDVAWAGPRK

SMILES	activity change, less the hit threshold
COc1ccc(C(=O)CC(=O)C(=O)Nc2ccccc2C(F)(F)F)cc1	7.4% (active)
C/C(=N\NC(=O)c1ccc(Cl)cc1)c1ccc(Br)s1	-6.9% (inactive)
CC(C)c1ccc(NC(=O)C2CC3CCC2C3)cc1 (centres undefined)	21.5% (active)
O=C(N/N=C/c1ccc2cccc(OCc3ccccc3)c2n1)c1ccc(Br)cc1	-9.5% (inactive)
Cc1ccc2nc(SCC(=O)N3CCCCCC3)nc(=O)n2c1	-23.7% (inactive)
COc1ccc(Cl)cc1C(=O)Nc1cccnc1Cl	-15.9% (inactive)
O=C(O)c1c2c(nc3ccccc13)/C(=C/c1cccc([N+](=O)[O-])c1)CCC2	-21% (inactive)
COc1ccc(C(=O)NN/C(C)=C/C(=O)c2ccccc2)cc1	-25.7% (inactive)
CC1=NN(c2nc(-c3ccccc3)cs2)C(=O)C1N=Nc1ccccc1 (centres undefined)	-28% (inactive)
S=c1nc[nH]c2c1sc1nc(N3CCOCC3)c3c(c12)CCCC3	43.5% (active)
Cc1ccc(OCc2ccoc2C(=O)O)cc1C	23.9% (active)
CO/N=C(\CCC(=O)O)c1cccs1	-9.3% (inactive)
Cc1[nH]cnc1CSCCN	-10.5% (inactive)
COc1cccc(-c2nnc(Nc3nc4c(F)cccc4s3)o2)c1	13.2% (active)
CCOc1ccc(N)c(SSc2cc(OCC)ccc2N)c1	-17% (inactive)
COc1cccc(C(=O)Nc2cccc(-c3ccc(N4CCOCC4)nn3)c2)c1	-17.8% (inactive)
Cc1ccc(OCC(=O)Nn2cnc3ccccc32)cc1	-12.3% (inactive)
CCCNS(=O)(=O)c1ccc(OCC(=O)Nc2ccc3c(c2)OCCO3)cc1	-11.5% (inactive)
CC(NC(=O)COC(=O)C1CCC1)c1ccccc1 (centres undefined)	-21.4% (inactive)
CCOCCCn1c(=S)[nH]c2cc(C(=O)NCCOC)ccc2c1=O	-10.4% (inactive)
CNC(=O)c1[nH]cnc1C(=O)Nc1ccccn1	-9.6% (inactive)
O=C(NCC1CCS(=O)(=O)C1)Oc1ccccc1 (centres undefined)	-12.4% (inactive)
c1ccc(SSc2ccccn2)nc1	-14% (inactive)
Oc1oc(-c2cccc3ccccc23)nc1/C=N/c1nccs1	13.4% (active)
CCC(C)NC(=O)Cn1nc(C(F)(F)F)c2c1CCCC2 (centres undefined)	-23.4% (inactive)
CCc1ccc(NC(=O)C(=O)NNC(=O)COc2cccc(OC)c2)cc1	14.3% (active)
Cc1cc(C)nc(SCc2nnc(SCC(=O)Nc3nc(-c4ccccc4)cs3)n2-c2ccccc2)n1	-11% (inactive)
COc1ccc2nc(-n3c(O)c(C4=c5ccccc5=NC4=O)[nH]c3=S)sc2c1	-16.8% (inactive)
COc1ccc(NC(=O)C(=O)NNC(=O)c2ccc(Cl)cc2Cl)cc1	-7.7% (inactive)
